The other results are listed elsewhere or left out. The true hit rate is not given.
Biological target: furin, P09958
Experiment: furin cleavage Z-score vs untreated control; higher = more cleavage, active = 3.5 or more, inactive = 1 or less, 8 variable residues between constant flanks
In short: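 In 50 mM HEPES pH 7.5 with CaCl2 and NaCl, purified furin was incubated with bead-anchored 8-mer peptide–cDNA fusions at 1:10 enzyme:substrate in 0.01 ml. Incubation times were 7.5, 15 and 30 min. DNA set free by cleavage was adapter-tagged by PCR and sequenced, with read counts taken as abundance. Log counts relative to furin-free reactions, after lowess adjustment and median absolute deviation scaling, form the cleavage Z-score.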

furin, P09958, sequence (P09958 whole entry): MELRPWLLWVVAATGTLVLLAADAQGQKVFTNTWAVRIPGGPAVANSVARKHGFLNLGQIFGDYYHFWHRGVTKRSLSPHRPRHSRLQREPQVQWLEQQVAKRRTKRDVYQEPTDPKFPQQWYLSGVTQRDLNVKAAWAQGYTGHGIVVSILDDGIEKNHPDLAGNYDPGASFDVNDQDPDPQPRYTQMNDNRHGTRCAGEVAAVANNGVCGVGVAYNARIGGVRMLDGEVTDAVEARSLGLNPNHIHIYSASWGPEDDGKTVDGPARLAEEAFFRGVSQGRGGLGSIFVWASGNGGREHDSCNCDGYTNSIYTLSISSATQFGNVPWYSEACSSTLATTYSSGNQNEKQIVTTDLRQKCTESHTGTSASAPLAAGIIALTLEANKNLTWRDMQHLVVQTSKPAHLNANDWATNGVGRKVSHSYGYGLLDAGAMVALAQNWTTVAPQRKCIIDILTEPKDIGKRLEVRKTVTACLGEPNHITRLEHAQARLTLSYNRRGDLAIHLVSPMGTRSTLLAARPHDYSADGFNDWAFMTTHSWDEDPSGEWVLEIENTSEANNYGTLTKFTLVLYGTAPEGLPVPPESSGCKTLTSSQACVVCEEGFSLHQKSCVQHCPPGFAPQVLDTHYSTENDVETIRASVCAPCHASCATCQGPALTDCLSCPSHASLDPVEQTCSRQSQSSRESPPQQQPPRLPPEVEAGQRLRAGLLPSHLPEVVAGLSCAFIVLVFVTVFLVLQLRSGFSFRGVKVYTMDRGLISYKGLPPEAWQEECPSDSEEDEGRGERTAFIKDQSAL

Row | Sequence | furin cleavage Z-score (7.5 min) | furin cleavage Z-score (15 min) | furin cleavage Z-score (30 min)
1 | CAGIVPAKSVAGNASASA [HC408] | -0.985 (inactive) | 0.152 (inactive) | 0.898 (inactive)
2 | CASTPCSATLAGNASASA [HC2558] | 0.0385 (inactive) | -0.233 (inactive) | -0.615 (inactive)
3 | CARWRRSAPGAGNASASA [FS-2111] | 8.14 (active) | 8.62 (active) | 5.76 (active)
4 | CARWRRHQEGAGNASASA [FS-3132] | 0.592 (inactive) | 1.08 | 1.98
5 | CASTPCSAILAGNASASA [HC2544] | 1.05 | 1.22 | 0.242 (inactive)
6 | CARWRRVAVGAGNASASA [FS-2846] | 0.992 (inactive) | 1.04 | 3.3
7 | CARWRRSDILAGNASASA [FS-3133] | 1.69 | 5.44 (active) | 6.95 (active)
8 | CALYVGDLCGAGNASASA [HC298] | -1.6 (inactive) | -0.331 (inactive) | -1.76 (inactive)
9 | CAMNSTGFTKAGNASASA [HC438] | 0.142 (inactive) | -0.334 (inactive) | 0.353 (inactive)
10 | CAALAELATRAGNASASA [HC1332] | -0.307 (inactive) | -0.0975 (inactive) | -0.283 (inactive)
11 | CARQKKAAEKAGNASASA [FS-2584] | -1.07 (inactive) | -0.974 (inactive) | 1.2
12 | CARQRRGEERAGNASASA [FS-2761] | 2.18 | 0.285 (inactive) | 0.208 (inactive)
13 | CARQVRYLEKAGNASASA [FS-2175] | 0.662 (inactive) | 1.05 | 1.72
14 | CARQRRALEKAGNASASA [FS-1769] | 5.5 (active) | 5.75 (active) | 6.8 (active)
15 | CARQRRDLLNAGNASASA [FS-2173] | 6.3 (active) | 11.7 (active) | 11.3 (active)
16 | CARQRRALERAGNASASA [FS-2510] | 7.27 (active) | 9.89 (active) | 9.73 (active)
17 | CAEVPCHGPSAGNASASA [HC2376] | -0.0304 (inactive) | 0.46 (inactive) | -1.34 (inactive)
18 | CALSVEEACSAGNASASA [HC1412] | -1.32 (inactive) | 0.888 (inactive) | -0.38 (inactive)
19 | CADIARARRVAGNASASA [FS-121] | -0.464 (inactive) | -0.299 (inactive) | 0.591 (inactive)
20 | CATNNRKIRVAGNASASA [FS-1495] | 2.37 | 4.37 (active) | 4.34 (active)
21 | CASHRRQRRVAGNASASA [FS-499] | 7.8 (active) | 8.25 (active) | 6.5 (active)
22 | CAQRHRQGRVAGNASASA [FS-849] | -0.109 (inactive) | 1.55 | 0.481 (inactive)

Row | Sequence | furin cleavage Z-score (7.5 min) | furin cleavage Z-score (15 min) | furin cleavage Z-score (30 min)
23 | CARHRRPRRVAGNASASA [FS-1258] | 3.43 | 4.61 (active) | 4.95 (active)
24 | CAISRRQRRVAGNASASA [FS-36] | 5.61 (active) | 5.68 (active) | 6.35 (active)
25 | CAKNQRKIRIAGNASASA [FS-677] | -0.0796 (inactive) | 0.212 (inactive) | 1.01
26 | CAEVVTYTWVAGNASASA [HC157] | -1.14 (inactive) | -2.61 (inactive) | -1.31 (inactive)
27 | CAVRRRVQRMAGNASASA [FS-1662] | 9.65 (active) | 8.64 (active) | 6.99 (active)
28 | CAGEGAVQWMAGNASASA [HC1115] | -1.9 (inactive) | -0.502 (inactive) | -1.06 (inactive)
29 | CAVRRRSVQQAGNASASA [FS-2856] | 3.6 (active) | 4.13 (active) | 4.51 (active)
30 | CAVRRRAADQAGNASASA [FS-3143] | -0.697 (inactive) | 0.216 (inactive) | 1.49
31 | CAASRCWVAMAGNASASA [HC278] | 1.39 | -0.873 (inactive) | 1.5
32 | CAVVARSVNGAGNASASA [FS-1816] | -0.0409 (inactive) | 0.74 (inactive) | 1.63
33 | CAEIPCHRPSAGNASASA [HC2324] | 1.27 | 0.0659 (inactive) | -0.381 (inactive)
34 | CARRFRPRRFAGNASASA [FS-1072] | 9 (active) | 10.6 (active) | 9.46 (active)
35 | CARRFRPRRSAGNASASA [FS-1073] | 10.2 (active) | 9.93 (active) | 8.02 (active)
36 | CARRFAQALPAGNASASA [HC1300] | 0.481 (inactive) | 1.31 | -0.76 (inactive)
37 | CALHQRVRRFAGNASASA [FS-820] | 8.84 (active) | 10.6 (active) | 9.12 (active)
38 | CAPGQRVEFLAGNASASA [HC1469] | -0.0222 (inactive) | -0.699 (inactive) | -1.16 (inactive)
39 | CARRFRAALGAGNASASA [FS-3046] | -0.151 (inactive) | -1.57 (inactive) | 1.09
40 | CALRTRPRRFAGNASASA [FS-58] | 10.2 (active) | 12.6 (active) | 10.4 (active)
41 | CATTPLSGSWAGNASASA [HC44] | -0.768 (inactive) | -0.103 (inactive) | 0.0356 (inactive)
42 | CASTPCSAHQAGNASASA [HC2582] | -0.092 (inactive) | -1.41 (inactive) | -0.516 (inactive)
43 | CAMETKLITWAGNASASA [HC650] | -0.69 (inactive) | -0.554 (inactive) | -0.78 (inactive)

Reference: the supplement of paper PMC3545927
